Assay outcomes deposited in PubChem BioAssay by National Center for Advancing Translational Sciences (NCATS).
GALK inhibitor: qHTS Assay for Inhibitors of Human Galactokinase (GALK): NCGC Sytravon Library Screen | recombinant GALK, Kinase-Glo ATP luminescence, 1 h | Potency, µM (series often up to 57.5 µM), without a hit: at the highest dose activity, negative = inhibition, usual class: inhibitors | 44,000 tested, under 10 active | AID 1347072, 2019;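 note: plate controls were full GALK reaction for no effect and reaction lacking GALK for full effect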
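Reactions with and without enzyme served as controls. GALK at 5 nM phosphorylates 100 uM galactose using 35 uM ATP (HEPES pH 8.0, Mg2+) for 1 h at RT, with luminescence read 10 min after adding Kinase-Glo Plus.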
PTAP-TSG101 blk: qHTS Validation Assay for Inhibitors of HIV-1 Budding by Blocking the Interaction of PTAP/TSG101: Sytravon Library Screen; Tumor susceptibility gene 101 protein (Homo sapiens), Q99816; Fluorescence polarization, FITC-PTAP peptide/Tsg101, 20 min; Potency, µM (top dose mostly 115 µM), most hits filed as inhibitors; 44,000 tested, under 10 active; AID 1347069, 2019; note: potency is the fitted concentration of half-maximal effect; 0% is about no effect
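Fluorescence polarization binding of Tsg101 binding domain (10 uM final) to FITC-labeled PTAP-motif peptide (50 nM final) in HEPES pH 7.5/NaCl/Tween 20/EDTA/TCEP buffer; 20 min at r.t. Actives by curve class, <25 µM, efficacy <60% inhibition.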
DRV1 agonist: qHTS for Agonists of Human Resolvin D1 Receptor DRV1 | AID 1346428, 2018 | activation, % at 76.9 µM | CHO-K1 GPR32 beta-arrestin PathHunter luminescence, 90 min; zero percent set by DMSO-only wells | actives 2.5% (n = 48,000);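 active = activation of at least 60% and not above a set upper limit, about 1 call in 100 departs from these limits; inconclusive = activation of 40% to 60%, or above that upper limit; inactive = activation under 40%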; note: 0% is about no effect
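Engineered CHO-K1 line co-expressing GPR32-ProLink and EA-beta-arrestin. Compound treatment lasted 90 min at 37 °C. Luminescence was recorded after 1 h with substrate at ambient temperature, relative to DMSO basal wells.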
B2AR arrestin ag: qHTS assay of beta-arrestin-biased ligands of beta2-adrenergic receptor: NCGC Sytravon Library Screen; Beta-2 adrenergic receptor (Homo sapiens), P07550; 44,000 tested, under 10 active; HTLA Tango cells, beta-arrestin recruitment, luciferase luminescence, 18 h; Potency, µM (highest dose often 46.1 µM), most hits filed as activators; AID 1347077, 2019;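 note: potency is the fitted concentration of half-maximal effect; 0% = DMSO and full agonism = EC100 isoproterenol or metaproterenol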
Target sequence (P07550 whole entry, looked up): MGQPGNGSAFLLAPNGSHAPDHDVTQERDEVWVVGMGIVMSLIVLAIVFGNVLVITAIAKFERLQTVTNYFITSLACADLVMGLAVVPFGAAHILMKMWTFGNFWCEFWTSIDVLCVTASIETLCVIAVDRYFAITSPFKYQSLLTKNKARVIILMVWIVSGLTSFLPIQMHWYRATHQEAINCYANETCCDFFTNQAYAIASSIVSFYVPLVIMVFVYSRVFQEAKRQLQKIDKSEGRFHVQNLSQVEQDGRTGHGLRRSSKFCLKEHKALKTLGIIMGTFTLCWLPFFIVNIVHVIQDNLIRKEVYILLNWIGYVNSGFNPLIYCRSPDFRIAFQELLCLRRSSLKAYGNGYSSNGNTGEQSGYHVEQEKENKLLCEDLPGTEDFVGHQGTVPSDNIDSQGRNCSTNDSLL
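Tango cell line, 1% FBS DMEM; cpd titration up to 46 microM; 18 hr, 37 degrees C, 5% CO2. Luciferin/ATP substrate mix added, 15 min RT, luminescence. %Activity, CRC fitting, curve-class categorization.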
Numbers without * were called inactive; i = inactive; ? = inconclusive; . = no result given; ! = not active in a repeat. Hits are enriched below; roughly 2.5% of the tested compounds scored in any of these assays. Unless noted, calls come from the whole dose curve; as a rule, active = well fitted curve in the direction sought with a large enough effect; inconclusive = small, poorly fitted or top-dose-only effect, or another doubt; inactive = no such curve, though single readings can be large; an effect the other way counts as inactive or inconclusive.

SMILES	GALK inhibitor	PTAP-TSG101 blk	DRV1 agonist	B2AR arrestin ag
CC(C)OC(=O)OCOP(=O)(CO[C@H](C)Cn1cnc2c(N)ncnc21)OCOC(=O)OC(C)C	.	.	8	.
Cc1cc(C)cc(NS(=O)(=O)c2ccc3[nH]cc(C(=O)NC4CCCCC4)c(=O)c3c2)c1	0%	i	110*	i
Cn1cc(C(=O)[C@@H]2CCc3nc[nH]c3C2)c2ccccc21	.	.	6	.
Cc1cc(C)cc(-n2ccn(Cc3ccc(F)cc3)c(=O)c2=O)c1	-1%	i	-32	i
COc1cc(Cl)c(C)cc1Nc1c2c(nc3ccccc13)CCC2	4%	i	-9	i
O=C(CCc1nc(-c2cccs2)no1)Nc1ccccc1[N+](=O)[O-]	0%	i	-1	i
COc1ccc(CC(=O)NCCc2sc(-c3cccc(F)c3)nc2C)cc1	0%	i	98*	i
Cc1cc(C)cc(OCC(=O)Nc2ccc(-c3nc4ccccc4s3)cc2)c1	2%	i	72*	i
CCOc1ccccc1C(=O)Nc1ccc2nc3c(c(Nc4ccc(OC)c(OC)c4)c2c1)CCCC3	-1%	i	-21	i
C[C@@H]1CC[C@@]2(OC1)O[C@H]1C[C@H]3[C@@H]4CC[C@H]5C[C@@H](O)CC[C@]5(C)[C@H]4CC(=O)[C@]3(C)[C@H]1[C@@H]2C	.	.	-25	.
Cc1cc(CN2CCN(c3ccccc3F)CC2)cs1	-4%	i	102*	i
Cc1ccc(C)c(CN2C(=O)C(O)(c3c[nH]c4ccccc34)c3ccccc32)c1 (stereo not given)	-1%	i	84*	i
COc1ccccc1CNc1ccc(-c2nc(-c3cccnc3)no2)cc1[N+](=O)[O-]	4%	i	-20	i
CCOC(=O)c1ccc(NC(=O)CC2Sc3ccc(C(F)(F)F)cc3NC2=O)cc1 (stereo not given)	3%	i	22	i
CCn1c(=O)cc(OCC(=O)N2CCN(c3ccc(C)cc3)C(C)C2)c2ccccc21 (stereo not given)	5%	i	74*	i
CCCCN(CC)C(=O)c1c[nH]c2ccc(S(=O)(=O)N(C)c3ccc(Cl)cc3)cc2c1=O	2%	i	91*	i
CC(=O)NCCc1nc2ccccc2n1CCCCOc1ccc(Cl)cc1	8%	i	76*	i
O=C(Cn1ncc2c3ccccc3n(Cc3ccc(F)cc3)c2c1=O)NCc1ccccn1	2%	i	0	i
CCOC(=O)C1=C(C)NC(C)=C(C(=O)OC)C1c1cccc(Cl)c1Cl (stereo not given)	.	.	110*!	.
Cc1cc(F)ccc1NC(=O)c1sc2nc(-c3cccs3)ccc2c1N	-1%	i	67*	i
Nc1c(C(=O)Nc2ccc(Br)cc2)sc2nc(-c3ccncc3)ccc12	4%	i	-20	i
C[C@@H]1CCN(C(=O)[C@H](CCCN=C(N)N)NS(=O)(=O)c2cccc3c2NC[C@H](C)C3)[C@@H](C(=O)O)C1	.	.	-6	.
COc1ccc(S(=O)(=O)NCc2cccn2Cc2cccc(C)c2)cc1OC	-3%	i	24	i
COc1ccccc1NC(=O)CC1Sc2ccc(C(F)(F)F)cc2NC1=O (stereo not given)	2%	i	64*	i
Cc1ccc(C(=O)c2oc3ccccc3c2NC(=O)c2nc(S(C)(=O)=O)ncc2Cl)cc1F	-10%	i	75*	i
SMILES	GALK inhibitor	PTAP-TSG101 blk	DRV1 agonist	B2AR arrestin ag
CCOC(=O)c1ccc(NC(=O)CN2c3ccccc3S(=O)(=O)c3ccccc32)cc1	-2%	i	-9	i
CCn1ccc2c(OCC(=O)Nc3ccccc3C)cccc2c1=O	-2%	i	45	i
CC(C)CNc1ncnc2onc(-c3ccc(Cl)cc3)c12	9%	i	90*	i
Cc1ccc(C(=O)Nc2ccc(-c3nc4ccccc4s3)cc2C)cc1C	0%	i	21	i
O=C(NCCCN1CCN(c2ccc(F)cc2)CC1)Nc1ccc(Cl)cc1	2%	i	83*	i
CC1CN(c2cc3c(cc2F)c(=O)c(C(=O)O)cn3-c2ccc(F)cc2F)CCN1 (stereo not given)	.	.	-3	.
CCc1ccccc1N1CC(c2nc3ccccc3n2CCOc2ccc(Cl)c(C)c2)CC1=O (stereo not given)	1%	i	77*	i
CCOC(=O)c1[nH]c(C)c(C(=O)NCCc2ccccc2)c1C	-1%	i	85*	i
Cc1ccc(CNCc2c(C(=O)O)n(Cc3ccc(C)cc3)c3cc(C)ccc23)cc1	4%	i	98*	i
COc1cccc(NS(=O)(=O)c2ccc3[nH]cc(C(=O)NC4CCCCC4)c(=O)c3c2)c1	-2%	i	103*	i
OC1(c2ccccc2)CCNCC1	.	.	-26	.
